Source: the supplement of paper PMC8371130
Counter-ions that a name gives are not always drawn.

Test system: HL-1
Assay: relative cell viability (CellTiter-Glo) vs DMSO control (% of DMSO control); higher = more viable cells
Procedure, shortened: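 Plating of HL-1 mouse atrial cardiomyocytes at 1000 cells per well in 384-well plates was done together with compounds at 40, 200, 1000 or 5000 nM in 0.01% DMSO. A day later the cells faced 48 h of 1% O2 and then 24 h of reoxygenation, or matching normoxia. Viability was measured via CellTiter-Glo luminescence and set relative to vehicle-treated control cells.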

[1] = oxygen condition: hypoxia 48 h (1% O2) + reoxygenation 24 h, 40 nM
[2] = oxygen condition: hypoxia 48 h (1% O2) + reoxygenation 24 h, 200 nM
[3] = oxygen condition: hypoxia 48 h (1% O2) + reoxygenation 24 h, 1000 nM
[4] = oxygen condition: hypoxia 48 h (1% O2) + reoxygenation 24 h, 5000 nM
[5] = oxygen condition: normoxia 72 h, 40 nM
[6] = oxygen condition: normoxia 72 h, 200 nM
[7] = oxygen condition: normoxia 72 h, 1000 nM
[8] = oxygen condition: normoxia 72 h, 5000 nM

Row | Structure (SMILES) | relative cell viability [1] | relative cell viability [2] | relative cell viability [3] | relative cell viability [4] | relative cell viability [5] | relative cell viability [6] | relative cell viability [7] | relative cell viability [8]
1 | CN(C(=O)CN(CCO)CC(=O)N(C)C(C)(C)Cc1ccccc1)C(C)(C)Cc1ccccc1 [Oxethazaine] | 102 | 103 | 106 | 115 | 99.2 | 103 | 97.9 | 128
2 | CC(C)(C)c1ccc(C(O)CCCN2CCC(C(O)(c3ccccc3)c3ccccc3)CC2)cc1 (stereo not drawn) [Terfenadine] | 89 | 102 | 94.4 | 79.4 | 97.4 | 91.5 | 76.7 | 79.7
3 | Nc1nc(N)nc(-c2cc(Cl)ccc2Cl)n1 [Irsogladine] | 101 | 104 | 107 | 109 | 98.2 | 104 | 108 | 107
4 | C#Cc1cccc(Nc2ncnc3cc(OCCOC)c(OCCO)cc23)c1 | 100 | 106 | 107 | 109 | 111 | 104 | 105 | 121
5 | OC(CNCC(O)C1CCc2cc(F)ccc2O1)C1CCc2cc(F)ccc2O1 (stereo not drawn) [Nebivolol] | 106 | 109 | 106 | 112 | 103 | 107 | 112 | 115
6 | CC(C)(Sc1cc(C(C)(C)C)c(O)c(C(C)(C)C)c1)Sc1cc(C(C)(C)C)c(O)c(C(C)(C)C)c1 [Probucol] | 108 | 105 | 104 | 110 | 106 | 103 | 105 | 112
7 | CCCN[C@H]1CCc2nc(N)sc2C1 [Pramipexole] | 103 | 103 | 101 | 108 | 98.2 | 98.9 | 107 | 108
8 | CC(=O)OCC[N+](C)(C)C [Acetylcholine chloride] | 93.2 | 99.1 | 101 | 106 | 91.7 | 101 | 104 | 106
9 | CCCCC[C@H](O)/C=C/[C@H]1[C@H](O)CC(=O)[C@@H]1CCCCCCC(=O)O [Alprostadil] | 104 | 106 | 107 | 107 | 108 | 102 | 111 | 101
10 | CC(C)OC(=O)C(C(=O)OC(C)C)=C1SC=CS1 [Malotilate] | 89.7 | 105 | 115 | 109 | 102 | 104 | 111 | 109
11 | O=C(NCCO[N+](=O)[O-])c1cccnc1 [Nicorandil] | 101 | 105 | 108 | 102 | 104 | 98.1 | 99.2 | 102
12 | CN1CC(=O)NC1=N [Creatinine] | 105 | 104 | 106 | 114 | 102 | 97.3 | 100 | 108
13 | CC12CC3CC(C)(C1)CC(N)(C3)C2 [Memantine HCl] | 105 | 105 | 101 | 106 | 94.5 | 101 | 108 | 93.4
14 | O=c1cc[nH]c(=S)[nH]1 [2-Thiouracil] | 99.6 | 105 | 104 | 104 | 102 | 103 | 100 | 114
15 | O=C1CCc2ccc(OCCCCN3CCN(c4cccc(Cl)c4Cl)CC3)cc2N1 [Aripiprazole] | 98.7 | 104 | 97 | 97.8 | 99 | 99.7 | 98.7 | 99.9
16 | Oc1ncnc2[nH]ncc12 [Allopurinol] | 114 | 108 | 106 | 109 | 105 | 103 | 106 | 110
17 | COc1ccc2[nH]c([S@@+]([O-])Cc3ncc(C)c(OC)c3C)nc2c1 [Esomeprazole magnesium] | 107 | 113 | 114 | 118 | 104 | 114 | 115 | 119
18 | CC(=O)O[C@H]1C(=O)[C@@]2(C)[C@H]([C@H](OC(=O)c3ccccc3)[C@]3(O)C[C@H](OC(=O)[C@H](O)[C@@H](NC(=O)c4ccccc4)c4ccccc4)C(C)=C1C3(C)C)[C@]1(OC(C)=O)CO[C@@H]1C[C@@H]2O [Paclitaxel] | 42.4 | 42.8 | 39.9 | 30.5 | 52.3 | 52.2 | 33.2 | 22.2

Row | Structure (SMILES) | relative cell viability [1] | relative cell viability [2] | relative cell viability [3] | relative cell viability [4] | relative cell viability [5] | relative cell viability [6] | relative cell viability [7] | relative cell viability [8]
19 | CCCCC(=O)O[C@H]1CC[C@H]2[C@@H]3CCc4cc(O)ccc4[C@H]3CC[C@]12C [Estradiol valerate] | 100 | 103 | 108 | 108 | 98.8 | 103 | 102 | 118
20 | C=C(c1ccc(C(=O)O)cc1)c1cc2c(cc1C)C(C)(C)CCC2(C)C [Bexarotene] | 103 | 102 | 109 | 107 | 106 | 107 | 107 | 95.4
21 | CCN(CC)CC#CCOC(=O)C(O)(c1ccccc1)C1CCCCC1 (stereo not drawn) [Oxybutynin] | 97.2 | 99.9 | 101 | 102 | 109 | 103 | 104 | 101
22 | NC(=O)OCC(COC(N)=O)c1ccccc1 [Felbamate] | 101 | 106 | 96.3 | 110 | 110 | 107 | 105 | 110
23 | N=C(N)NC(=N)N1CCOCC1 [Moroxydine] | 101 | 98.5 | 103 | 108 | 96.3 | 101 | 105 | 114
24 | CCCC(=O)[O-].[Na+] [Sodium butyrate] | 103 | 101 | 99.4 | 107 | 98.7 | 99.2 | 105 | 107
25 | CN(C)CCC(c1ccccc1)c1ccccn1 (stereo not drawn) [Pheniramine Maleate] | 102 | 103 | 104 | 117 | 105 | 101 | 104 | 113
26 | CC(C)(C(=O)O)c1ccc(C(O)CCCN2CCC(C(O)(c3ccccc3)c3ccccc3)CC2)cc1 (stereo not drawn) [Fexofenadine HCl] | 106 | 96.5 | 99.8 | 99.8 | 107 | 96.2 | 104 | 110
27 | O=C(CCNNC(=O)c1ccncc1)NCc1ccccc1 [Nialamide] | 107 | 109 | 108 | 113 | 96.2 | 105 | 104 | 138
28 | O=P(O)(O)C(Cl)(Cl)P(=O)(O)O [Clodronate Disodium] | 114 | 114 | 114 | 115 | 117 | 111 | 113 | 113
29 | Cc1ccc(C)c(OCCCC(C)(C)C(=O)O)c1 [Gemfibrozil] | 98.5 | 104 | 101 | 103 | 102 | 113 | 106 | 106
30 | CNCC[C@@H](Oc1ccccc1C)c1ccccc1 [Atomoxetine HCl] | 102 | 104 | 108 | 108 | 100 | 102 | 103 | 119
31 | N=C(N)NCCN1CCCCCCC1 [Guanethidine Sulfate] | 101 | 101 | 96.2 | 113 | 103 | 107 | 103 | 116
32 | CCCCOc1cc(C(=O)NCCN(CC)CC)c2ccccc2n1 [Dibucaine HCL] | 103 | 107 | 108 | 118 | 109 | 110 | 109 | 118
33 | Cc1ccc(Nc2nccc(N(C)c3ccc4c(C)n(C)nc4c3)n2)cc1S(N)(=O)=O [Pazopanib HCl] | 94.1 | 106 | 105 | 109 | 103 | 113 | 104 | 109
34 | CN1CCC(=C2c3ccccc3CC(=O)c3sccc32)CC1 [Ketotifen fumarate] | 108 | 103 | 101 | 113 | 99.8 | 100 | 105 | 106
35 | CC[C@H]1OC(=O)[C@H](C)[C@@H](O[C@H]2C[C@@](C)(OC)[C@@H](O)[C@H](C)O2)[C@H](C)[C@@H](O[C@@H]2O[C@H](C)C[C@H](N(C)C)[C@H]2O)[C@](C)(O)C[C@@H](C)/C(=N\OCOCCOC)[C@H](C)[C@@H](O)[C@]1(C)O [Roxithromycin] | 101 | 106 | 101 | 106 | 101 | 100 | 103 | 112
36 | CCN(CC)CC#CCOC(=O)C(O)(c1ccccc1)C1CCCCC1 (stereo not drawn) [Oxybutynin chloride] | 94.2 | 99.1 | 98.7 | 98.8 | 104 | 96.3 | 91.2 | 107
